{
  "source": "PubChem BioAssay AID686978",
  "about": "(National Center for Advancing Translational Sciences (NCATS), 2013)",
  "note": "Among all 420,000 compounds or so, about 64,000 (15%) were called active. Not shown: some 27% with an inconclusive outcome. The call rests on the fitted dose curve; in most records, active means well fitted inhibition curve with a large enough effect; inconclusive means small, poorly fitted or top-dose-only effect; inactive means flat fitted curve, though single readings scatter. Not all results are given here. A call without a number means that no potency is given here. Potency means the concentration at half of the fitted maximal effect.",
  "data": [
    {"test": "qHTS for Inhibitors of human tyrosyl-DNA phosphodiesterase 1 (TDP1): qHTS in cells in absence of CPT; further: nearly all actives have a fitted effect of over 55% in size", "conditions": "DT40 Tdp1-/- hTDP1 cells, no CPT, ATP luminescence, 48 h; activity change, negative = growth inhibition: at 46.2 µM (top of the series)", "procedure,_shortened": "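DT40 Tdp1-/-;hTDP1 cells, no CPT (DMSO vehicle only), 400 cells/well; compounds pin-transferred; ≥48 hr, 37 °C; CellTiter-Glo 30 min RT dark, luminescence read.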", "values": [
      {"smiles": "Cc1cccc(NC(=O)c2ccc(S(=O)(=O)N(C)c3ccccc3)cc2)n1", "Potency": "20.6 µM (active)"},
      {"smiles": "Nc1ccc(Cl)c(S(=O)(=O)Nc2ccccc2Cl)c1", "Potency": "inactive"},
      {"smiles": "Cc1ccc(-c2csc(SCC(=O)Nc3cc(C)on3)n2)cc1", "Potency": "inactive"},
      {"smiles": "CCOC(=O)N1CCC(NC(=O)COc2cc(=O)n(C)c3ccccc23)CC1", "Potency": "inactive"},
      {"smiles": "O=C1OC(c2ccc(Cl)cc2)=N/C1=C\\c1cccnc1", "Potency": "16.4 µM (active)"},
      {"smiles": "COC(=O)c1c(C)oc2ccc(N(C(=O)Oc3ccccc3)S(=O)(=O)c3ccccc3)cc12", "Potency": "11.6 µM (active)"},
      {"smiles": "CCOc1ccc(-n2c(O)c(/C=N/Nc3nc(C)cc(C)n3)c3ccccc3c2=O)cc1", "Potency": "3.26 µM (active)"},
      {"smiles": "CC1CN(C(=O)CN2C(=O)NC(C)(c3ccccc3)C2=O)CC(C)O1", "note": "(stereo not drawn)", "Potency": "inactive"},
      {"smiles": "COc1cccc(-n2c(=O)c3c(C)c(C(=O)N(C)C)sc3n(Cc3cccc(C)c3)c2=O)c1", "Potency": "inactive"},
      {"smiles": "Cc1ccc2nc(/C(C#N)=C/c3ccc(-c4ccc(C(=O)OC(C)C)cc4)o3)[nH]c2c1", "Potency": "5.17 µM (active)"},
      {"smiles": "CC1CCCCN1C(=S)NCc1ccccc1", "note": "(stereo not drawn)", "Potency": "inactive"},
      {"smiles": "CC(C)OC(=O)CC(=O)CC(O)c1cccc([N+](=O)[O-])c1", "note": "(stereo not drawn)", "Potency": "inactive"},
      {"smiles": "CCN1CCN(C(C(=O)NC2CCCC2)c2cc3c(cc2[N+](=O)[O-])OCO3)CC1", "note": "(stereo not drawn)", "Potency": "inactive"},
      {"smiles": "C=C(C)CNc1cc(S(=O)(=O)N2CCOCC2)ccc1Oc1ccccc1", "Potency": "20.6 µM (active)"},
      {"smiles": "Cc1cccc(C)c1N1CCN(S(=O)(=O)N2CCOCC2)CC1", "Potency": "inactive"},
      {"smiles": "COc1ccc([N+](=O)[O-])cc1N(CC(O)CN(CC(C)C)CC(C)C)S(=O)(=O)c1ccc(C)cc1", "note": "(stereo not drawn)", "Potency": "23.1 µM (active)"},
      {"smiles": "Nc1scc[n+]1Cc1cccc2cccnc12", "Potency": "inactive"},
      {"smiles": "Cc1ccc(S(=O)(=O)NCC(=O)NNC(=O)c2ccc(Br)cc2)cc1C", "Potency": "inactive"},
      {"smiles": "O=S(=O)(c1ccccc1)c1nc(-c2ccccc2F)oc1NCc1cccnc1", "Potency": "inactive"},
      {"smiles": "CCC(c1nnnn1Cc1ccco1)N(CCc1ccccc1)Cc1cc2ccc(OC)cc2[nH]c1=O", "note": "(stereo not drawn)", "Potency": "29.1 µM (active)"},
      {"smiles": "Cc1ccc(C(=O)Cn2cccn2)cc1", "Potency": "inactive"},
      {"smiles": "N#Cc1ccccc1NC(=O)c1cccc(COc2ccc(Cl)cc2Cl)c1", "Potency": "inactive"},
      {"smiles": "O=C(Nc1ccc2nc(SCC(=O)N3CCCc4ccccc43)sc2c1)c1ccc(Cl)cc1", "Potency": "5.8 µM (active)"},
      {"smiles": "C[N+](C)(C)CCCCCNCC12CC3CC(CC(C3)C1)C2", "Potency": "inactive"},
      {"smiles": "O=Cc1ccc(Oc2cccc(C(F)(F)F)c2)nc1", "Potency": "inactive"},
      {"smiles": "CCCOc1ccc(-c2nc(N)n[nH]2)cc1", "Potency": "inactive"},
      {"smiles": "O=C(NCc1cn2ccsc2n1)Nc1cccc(Cl)c1", "Potency": "inactive"},
      {"smiles": "CC(=O)Nc1c2c(nn1-c1cccc(C)c1)CSC2", "Potency": "inactive"},
      {"smiles": "O=S(=O)(NCCCN1CCOCC1)c1ccc(F)c(Cl)c1", "Potency": "inactive"},
      {"smiles": "CCn1c(CC(=O)Nc2ccccc2)nnc1SCC(=O)N1CCOCC1", "Potency": "inactive"},
      {"smiles": "CC1CCCC(N2CCN(C(=O)c3ccc(F)cc3)CC2)C1", "note": "(stereo not drawn)", "Potency": "inactive"},
      {"smiles": "Cc1cc(O)c(NC(=O)c2ccc(C)c([N+](=O)[O-])c2)cc1C", "Potency": "inactive"},
      {"smiles": "Cc1ccc2nc3c(cc(C(=O)NC4CCCCC4)c(=N)n3C(C)C)c(=O)n2c1", "Potency": "inactive"},
      {"smiles": "O=C(COC(=O)c1ccc[nH]c1=O)Nc1ccc2c(c1)OC(F)(F)O2", "Potency": "inactive"},
      {"smiles": "CN(C)c1ccc(NC(=O)c2ccncc2)c2ccccc12", "Potency": "inactive"},
      {"smiles": "CSc1ccccc1NC(=O)C(C)N1C(=O)c2ccccc2S1(=O)=O", "note": "(stereo not drawn)", "Potency": "inactive"},
      {"smiles": "Cc1cccc(N2CCN(C(=O)COCc3cc(-c4ccc5c(c4)OCO5)on3)CC2)c1C", "Potency": "inactive"},
      {"smiles": "Cc1ccc(NC(=O)CSc2nnc(CNC(=O)c3ccccc3F)o2)cc1", "Potency": "inactive"},
      {"smiles": "CCOC(=O)c1c(C)nn(-c2ncccc2NC(=O)CCC(=O)O)c1C", "Potency": "inactive"},
      {"smiles": "CC1CN(c2cc(=O)n(Cc3ccc(F)cc3)c(=O)[nH]2)CC(C)O1", "note": "(stereo not drawn)", "Potency": "inactive"},
      {"smiles": "c1ccc(Nc2nc(-c3ccncc3)cs2)nc1", "Potency": "16.4 µM (active)"},
      {"smiles": "CC(C)NC(=O)C(=O)NCCCOC(C)C", "Potency": "inactive"},
      {"smiles": "CCOC(=O)C(NC(=O)CC(C)C)(Nc1sc2c(c1C(N)=O)CCCC2)C(F)(F)F", "note": "(stereo not drawn)", "Potency": "inactive"},
      {"smiles": "CNC(=S)NNC(=O)c1cccn(Cc2ccccc2)c1=O", "Potency": "inactive"},
      {"smiles": "O=C(Nc1ccc2ccccc2c1)/C(=C\\c1ccc2c(c1)OCO2)NC(=O)c1ccco1", "Potency": "inactive"},
      {"smiles": "C=CCSc1nc(Cc2ccc(Cl)cc2)nc2ccccc12", "Potency": "inactive"},
      {"smiles": "Cc1cccc(C(=O)Nc2nnc(Cc3c[nH]c4ccccc34)s2)c1", "Potency": "inactive"},
      {"smiles": "Cc1cc(=O)[nH]c(=S)[nH]1", "Potency": "inactive"},
      {"smiles": "CC(=O)c1cnc(SCCN2C(=O)c3ccccc3C2=O)nc1C", "Potency": "inactive"},
      {"smiles": "COc1cc2c(cc1O)C(SC)=NC(C)(C)C2", "Potency": "29.1 µM (active)"},
      {"smiles": "O=C1NC[C@H](CCCCN2C[C@H](Cc3ccc(O)cc3)N(CC3CCCCC3)C(=O)C2=O)N(CCc2ccccc2)C1=O", "Potency": "inactive"},
      {"smiles": "O=C(Cn1c(-c2cscn2)nc2ccccc21)Nc1ccc(Cl)cc1", "Potency": "20.6 µM (active)"},
      {"smiles": "CCN(CC)S(=O)(=O)c1ccc(Cl)c(C(=O)NC(C)C(c2cccs2)N2CCCC2)c1", "note": "(stereo not drawn)", "Potency": "14.6 µM (active)"}
    ]}
  ]
}
